# NS1 function inh – qHTS Assay for Inhibitors of Influenza NS1 Protein Function | Potency, µM (top dose mostly 46.1 µM), without a hit: top-dose activity, positive = more growth | 270,000 compounds, 0.4% hits | AID 2326, 2010; also: actives are rising curves; nearly all actives have a fitted effect of over 50% in size
#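 In this qHTS, NS1 from influenza A is expressed in budding yeast, where it slows growth. Cells are switched from glucose to 2% galactose medium (pH 6.0, -URA), treated with compound, and growth recovery is read at OD600.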
# SARS PLP yeast – qHTS of Yeast-based Assay for SARS-CoV PLP. S. cerevisiae expressing SARS-CoV PLpro, growth rescue. Potency, µM (series often up to 32.9 µM), inactives show top-dose activity, positive = growth rescue, usual class: activators. 330,000 compounds, 0.19% hits. AID 485353, 2010; also: 0% is about no effect; nearly all actives have a fitted effect of over 55% in size
# Pf growth 96h – Primary qHTS for delayed death inhibitors of the malarial parasite plastid, 96 hour incubation; Potency, µM (titrated, usually from 28.7 µM), for the others: at the top dose activity change, negative = inhibition, actives largely listed as inhibitors; 320,000 compounds, 6.9% hits; P. falciparum luciferase reporter growth, 96 h; active = well fitted inhibition curve with a large enough effect; inconclusive = small, poorly fitted or top-dose-only effect, or another doubt; inactive = no such curve, though single readings can be large or run the other way; also: % is scaled to controls: 0 for no effect and ±100 for the full control effect
#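 Luminescence readout: decreased luciferase signal marks inhibited growth of reporter-expressing P. falciparum in infected red cells (2% hematocrit, 0.05% parasitemia final), exposed to compound two generations (96 h, 37 C, 5% CO2).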
# Pf growth 48h – Primary qHTS for delayed death inhibitors of the malarial parasite plastid, 48 hour incubation; P. falciparum luciferase growth in erythrocytes, 48 h; Potency, µM (top dose mostly 28.7 µM), inactives show top-dose activity change, negative = inhibition, actives largely listed as inhibitors; 310,000 compounds, 5.9% hits; active = well fitted inhibition curve with a large enough effect; inconclusive = small, poorly fitted or top-dose-only effect, or another doubt; inactive = no such curve, though single readings can be large or run the other way; also: % is scaled to controls: 0 for no effect and ±100 for the full control effect
#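 Growth was read as firefly luciferase luminescence after a 48 h, 37 C, 5% CO2 exposure of compounds to reporter-bearing P. falciparum cultures (0.1% parasitemia, 2% hematocrit final) in Albumax-supplemented RPMI 1640.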
# The depositor's hits bear a star; ? = inconclusive; / = no result given; [ ] = another dose, or the depositor's remark. An excerpt weighted towards active compounds, which were near 10% of everything screened. Unless noted, calls follow the shape of the full dose curve. Potency is read from the fitted curve at half-maximal effect.
SMILES,NS1 function inh,SARS PLP yeast,Pf growth 96h,Pf growth 48h
O=C(NC1CCCCC1)C(c1ccncc1)N(Cc1ccc2c(c1)OCO2)C(=O)C(F)(F)F (stereo not drawn),-8.9%,-7.0%,2.08µM*,9.28µM*
CC(C)Oc1ccc(S(=O)(=O)N2CCOCC2)cc1NC(=O)C1COc2ccccc2O1 (stereo not drawn),/,-5.7%,11.7µM*,11.7µM*
O=C(c1ccccc1)C1CCN(C(=O)C2CCC(=O)N(Cc3ccccc3F)C2)CC1 (stereo not drawn),-6.9%,-7.5%,?,?
C[C@H](OC(=O)N1CCN(C(c2ccccc2)c2ccccc2)CC1)[C@@H]1O[C@@]2(C)CCC[C@H]1O2,/,-0.6%,4.65µM*,6.57µM*
CCCCCSc1cc(OC)c(CCN(C)C)cc1OC,9.1%,2.0%,11.7µM*,?
C=CCNC(=O)c1ccc(CN2CCC(Cc3ccccc3)CC2)cc1,1.3%,-3.5%,-15.3%,10.4µM*
O=C(Nc1cccc(Cl)c1)N(Cc1nc2ccccc2c(=O)[nH]1)C1CCCC1,-2.0%,-6.1%,4.1%,-7.6%
CCCCCn1c(=N)n(CC(O)COc2ccccc2OC)c2ccccc21 (stereo not drawn),3.8%,-25.9%,?,4.65µM*
O=C(NC1=C(Nc2ccc(Cl)cc2)C(=O)c2ccccc2C1=O)c1ccccc1,-12.8%,9.7%,0.104µM*,0.131µM*
Cc1cc(C)cc(N=Cc2ccc([N+](=O)[O-])s2)c1,-62.5%,-78.3%,-16.7%,0.0%
Cc1ccsc1CN(C)CC(=O)NCC(=O)Nc1ccc(F)c(F)c1F,/,-8.9%,/,/
CC(C)(C)c1ccc(C(=O)N2CCN(S(=O)(=O)c3ccc(Br)s3)CC2)cc1,/,-2.4%,10.4µM*,6.57µM*
CCCS(=O)(=O)c1nc(S(=O)(=O)c2ccc(C)cc2)c(NCCCN2CCCC2=O)s1,-4.4%,-3.1%,9.28µM*,-15.7%
COc1ccc(C2CC(O)(c3ccccc3)Oc3c(C)ccc(C)c32)cc1 (stereo not drawn),-94.3%,-5.8%,?,9.28µM*
O=C(c1ccc(S(=O)(=O)NCc2ccco2)cc1)N1CCCC1,/,0.3%,-16.3%,5.2%
CCOc1ccc(CSCCNC(=S)Nc2ccc(OC)cc2)cc1,0.4%,-0.1%,?,8.28µM*
COc1ccccc1C(=O)COC(=O)CCNS(=O)(=O)c1ccc(C)c(C)c1,/,-3.3%,12.3%,-9.9%
COc1cc(OC)cc(C(=O)NCc2ccc3[nH]c(C)cc3c2)c1,/,2.5%,18.5µM*,9.28µM*
CCN(CC)c1ccc(S(=O)(=O)N(CC)CC)cc1NC(=O)C1CCCC1,2.1%,-0.2%,?,14.7µM*
CCn1cc(C(=O)N2CCc3ccccc3C2)c(=O)c2cc(S(=O)(=O)N3CCCCC3)ccc21,16.6%,-0.6%,-25.9%,?
[O-][n+]1c2ccccc2cc2ccccc21,/,1.5%,7.38µM*,2.62µM*
C/C(=N\Nc1nc(C)cc(-c2ccccc2)n1)c1ccccc1,5.0%,-6.4%,328.2%,?
CCCN(CC(=O)Nc1ccccc1C)C(=O)c1ccc(N2CCCCCC2)c([N+](=O)[O-])c1,3.4%,4.8%,?,?
COc1ccccc1NS(=O)(=O)c1ccc2c(c1)CCN2C(=O)CCC(=O)O,9.7%,-1.6%,?,-19.9%[0.00184 µM]
CCCCC(=O)Nc1nc(C)c(-c2csc(Nc3cc(OC)ccc3OC)n2)s1,10.5%,-7.4%,?,1.04µM*
SMILES,NS1 function inh,SARS PLP yeast,Pf growth 96h,Pf growth 48h
Cc1cc(OCCCC(=O)NCCc2nnc3ccccn23)ccc1Cl,/,2.2%,/,/
CCC(CO)NCc1cc(OC)c(OCC(=O)NCCc2ccccc2)cc1Br (stereo not drawn),4.5%,8.9%,4.15µM*,?
Cc1ccc(NC(=O)CCC(=O)OCC(=O)c2ccc(Oc3ccc([N+](=O)[O-])cc3)cc2)cc1,12.9%,-22.0%,-22.6%,-4.9%
N#Cc1ccc(CN2CCN(C(=O)c3cc(Cl)c4c(c3)OCCO4)CC2)cc1,/,-7.2%,8.5%,?
COc1ccccc1Nc1nc(-c2sc(NC(=O)c3ccccc3)nc2C)cs1,11.9%,4.2%,?,?
COc1ccccc1CNC(=O)c1ccc2nc(N3CCOCC3)sc2c1,-21.5%,6.5%,53.4%,-17.8%
